{
  "source": "PubChem BioAssay (EPA / NIEHS)",
  "note": "The source made the active and inactive calls. Rule for the calls: active = hit-call score of the fitted dose curve at least 0.9, where 1 is the maximum; inactive = score below 0.9.",
  "data": [
    {"assay": "ATG_PPRE_CIS: Attagene CIS-FACTORIAL HepG2 Assay for human Peroxisome Proliferator-activated Response Element (PPRE) (AID 2282958)", "conditions": "HepG2 PPRE cis-element reporter, Attagene transcription factor profiling; actives raise or lower the signal", "description": "ATG_CIS is a cell-based, multiplexed-readout assay that uses HepG2, a human liver cell line, with measurements taken at 24 hours after chemical dosing in a 24-well plate.ATG_PPRE_CIS is one of 52 assay component(s) measured or calculated from the ATG_CIS assay. It is designed to make measurements of mRNA induction, a form of inducible reporter, as detected with fluorescence intensity signals by Reverse transcription polymerase chain reaction (RT-PCR) and Capillary electrophoresis technology.Data from the assay component ATG_PPRE_CIS was analyzed into 1 assay endpoint. This assay endpoint, ATG_PPRE_CIS, was analyzed with bidirectional fitting relative to DMSO as the negative control and baseline of activity. Using a type of inducible reporter, measures of mRNA for gain or loss-of-signal activity can be used to understand the reporter gene at the transcription factor-level as they relate to the gene PPARA and PPARD and PPARG. Furthermore, this assay endpoint can be referred to as a primary readout, because this assay has produced multiple assay endpoints where this one serves a reporter gene function. To generalize the intended target to other relatable targets, this assay endpoint is annotated to the nuclear receptor intended target family, where the subfamily is non-steroidal.\nHuman liver HepG2 cells are transiently transfected with multiple reporter transcription units (MRTUs) in 6-well plates using FuGene 6 reagent (Roche; 3 ml FuGene/1 mg DNA). The MRTU constructs are regulated by a cis-regulating element (promoter). […] A major difference between the CIS and TRANS system is that in CIS activities of endogenous TFs are measured, whereas the TRANS assay evaluates changes in activities of exogenous, chimeric NR-Gal4 proteins. […] At the end of 24 hour incubation, total RNA was isolated using TriZol reagent (Invitrogen). The isolated RNA is then reverse-transcribed using oligo(dT) primer and Mo-MLV reverse transcriptase (Invitrogen) with DNAse I (Ambion) treatment for 30 min. The one-tenth of the produced cDNA was amplified by PCR using Taq DNA polymerase (Invitrogen) and two reporter sequence-specific primers. The PCR products were fluorescently labeled by primer extension with 6-arboxyfluorescein (6-FAM) 5'-labeled reporter sequence-specific primer (2 min at 95 C, 20 s at 68 C and 10 min at 72 C) and these products were digested with 5U of HpaI (New England Biolabs) for 2h at 37 C. The fragments were purified using Qiaquick PCR columns (Qiagen), analyzed on an ABI 3130xL genetic analyzer (Applied Biosystems) with peak positions identified by using a set of X-rhodamine (ROX)-labeled MapMarker1000 molecular weight standards (BioVentures). The raw capillary electrophoresis data was processed using Attagraph software (Attagene).", "values": [
      {"smiles": "Cc1cnc(NC(=O)C2=C(O)c3ccccc3S(=O)(=O)N2C)s1", "outcome": "inactive"},
      {"smiles": "O=C(c1ccccc1)C1CCC1", "outcome": "inactive"},
      {"smiles": "O=C(Cl)c1cc(C(=O)Cl)cc(C(=O)Cl)c1", "AC50": "100 µM (active)"},
      {"smiles": "FC(F)=C(F)OC(F)(F)C(F)(F)C(F)(F)F", "outcome": "inactive"},
      {"smiles": "CCCOC(=O)CCCCC(=O)OCCC", "outcome": "inactive"},
      {"smiles": "O=c1c2ccccc2nnn1CCl", "outcome": "inactive"},
      {"smiles": "CC=C1CC2C=CC1C2", "note": "(stereo not given)", "outcome": "inactive"},
      {"smiles": "CN(C)CCCN(C)C", "outcome": "inactive"},
      {"smiles": "O=c1[nH]nc(-c2ccc([N+](=O)[O-])o2)o1", "outcome": "inactive"},
      {"smiles": "CC(=O)CC(N)=O", "outcome": "inactive"},
      {"smiles": "OCCCS", "outcome": "inactive"},
      {"smiles": "CC(C)(c1cc(Br)c(OCCO)c(Br)c1)c1cc(Br)c(OCCO)c(Br)c1", "outcome": "inactive"},
      {"smiles": "CCCCCCCCCCCCCCCC(=O)OCC", "outcome": "inactive"},
      {"smiles": "O=C(Nc1cccc(C(F)(F)F)c1)c1cc(Br)cc(Br)c1O", "outcome": "inactive"},
      {"smiles": "COCc1c(C(C)C)nc(C(C)C)c(/C=C/[C@@H](O)C[C@@H](O)CC(=O)O)c1-c1ccc(F)cc1", "AC50": "1.67 µM (active)"},
      {"smiles": "CCCC(C)CCC(C)=O", "note": "(stereo not given)", "outcome": "inactive"},
      {"smiles": "CC(C)=CCC[C@H](C)CCO", "outcome": "inactive"},
      {"smiles": "CCO[Si](CCCN=C=O)(OCC)OCC", "outcome": "inactive"},
      {"smiles": "C=CC(=O)OCCOC1C2CCC1C1CC=CC12", "note": "(stereo not given)", "outcome": "inactive"},
      {"smiles": "C1CN(SSN2CCOCC2)CCO1", "outcome": "inactive"},
      {"smiles": "CCCCNc1ccc(NCCCC)c2c1C(=O)c1ccccc1C2=O", "outcome": "inactive"},
      {"smiles": "C/C=C\\C/C=C/CCCCCCCCOC(C)=O", "outcome": "inactive"},
      {"smiles": "CCCCCCOC(=O)C(C)CC", "note": "(stereo not given)", "outcome": "inactive"},
      {"smiles": "CN(C)c1ccc(N=Nc2ccccc2C(=O)O)cc1", "AC50": "17.8 µM (active)"},
      {"smiles": "CC(C)c1ccc(C#N)cc1", "outcome": "inactive"},
      {"smiles": "CCCCC/C=C\\C/C=C\\CCCCCCCC(=O)OC", "outcome": "inactive"},
      {"smiles": "Cc1ccc(C2OC[C@@H]3OC(c4ccc(C)cc4)O[C@H]([C@H](O)CO)[C@@H]3O2)cc1", "note": "(stereo not given in full)", "outcome": "inactive"},
      {"smiles": "Cc1cccc(N)n1", "outcome": "inactive"},
      {"smiles": "O=S(=O)(O)CC(O)CCl", "note": "(stereo not given)", "outcome": "inactive"},
      {"smiles": "CCCCCCC(O)CO", "note": "(stereo not given)", "outcome": "inactive"},
      {"smiles": "CCOC(=O)CC(C(C)=O)C(C)=O", "outcome": "inactive"},
      {"smiles": "CC/C=C\\C/C=C\\C/C=C\\CCCCCCCC(=O)O", "AC50": "40.1 µM (active)"},
      {"smiles": "CC1(C)O[C@@H]2C[C@H]3[C@@H]4C[C@H](F)C5=CC(=O)C=C[C@]5(C)[C@@]4(F)[C@@H](O)C[C@]3(C)[C@]2(C(=O)CO)O1", "outcome": "inactive"},
      {"smiles": "C=C[Si](OC(C)=O)(OC(C)=O)OC(C)=O", "outcome": "inactive"},
      {"smiles": "OCCNCc1ccccc1", "outcome": "inactive"},
      {"smiles": "CCOc1ccc(N)c([N+](=O)[O-])c1", "outcome": "inactive"},
      {"smiles": "CCOc1nc(F)cc2nc(S(=O)(=O)Nc3c(Cl)cccc3C(=O)OC)nn12", "outcome": "inactive"},
      {"smiles": "C=C[C@](C)(O)CC[C@@H]1[C@@]2(C)CCCC(C)(C)[C@@H]2CC[C@@]1(C)O", "outcome": "inactive"},
      {"smiles": "O=C1CCC(=O)N1Cl", "outcome": "inactive"},
      {"smiles": "C=C(C)CCO", "outcome": "inactive"}
    ]}
  ]
}
